Several values for one entry are separate records, joined by “and”; a condition that tells them apart may be missing. Equal entries are not always repeated. Compounds without any hit were thinned out: in the full panel of roughly 79,000, 15% have a hit. Activity calls are given as the source filed them. No stated cut-off is given here; in the data, active means growth inhibition above about 70%; inactive means the rest.
Experiments:
[1] = NCI Yeast Anticancer Drug Screen. Data for the rad50 strain (AID 155);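 further: 0% = growth of vehicle-only cultures of the same strain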; conditions: S. cerevisiae rad50 strain growth inhibition; at 50.0 µM; hits give high values
Method in brief: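 Inhibition values express reduced yeast growth in compound-treated cultures relative to vehicle-treated controls.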

[2] = NCI Yeast Anticancer Drug Screen. Data for the mec2-1 strain (AID 157); conditions: S. cerevisiae mec2-1 strain, at 50.0 µM, hits give high values
Method in brief: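 Using mec2-1 yeast: add compound, measure growth, express inhibition versus vehicle-treated cultures.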

[3] = NCI Yeast Anticancer Drug Screen. Data for the sgs1 mgt1 strain (AID 161);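 further: 0% = growth of cultures given vehicle only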; conditions: S. cerevisiae sgs1 mgt1 strain, at 50.0 µM, hits give high values
Method in brief: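 Compounds are added to genetically altered yeast, and growth is compared with cultures given vehicle alone to give percent inhibition.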

[4] = NCI Yeast Anticancer Drug Screen. Data for the cln2 rad14 strain (AID 165);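 further: 0% = growth equal to vehicle treated cultures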; conditions: S. cerevisiae cln2 rad14 strain, at 50.0 µM, hits give high values
Method in brief: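 Yeast strain cln2 rad14, bearing defects in cell cycle control and DNA repair, serves as the test system; values reflect growth inhibition compared with vehicle.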

[5] = NCI Yeast Anticancer Drug Screen. Data for the bub3 strain (AID 167); conditions: S. cerevisiae bub3 mutant strain, at 50.0 µM, hits give high values
Method in brief: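 Steps: expose the mutant yeast strain to compound; grow alongside vehicle-treated cultures; measure growth; express inhibition against the vehicle cultures.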

[6] = NCI Yeast Anticancer Drug Screen. Data for the mlh1 rad18 strain (AID 175); conditions: S. cerevisiae mlh1 rad18 strain growth inhibition; at 50.0 µM; hits give high values
Method in brief: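 Steps: expose repair-defective yeast to compound; measure growth; express inhibition against vehicle-treated controls.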

Measured: growth inhibition

CN(C)C(=S)Oc1ccc(S(=O)(=O)F)cc1
inactive: [1] 34.2% | [2] 17.2% | [3] 14.6% | [4] 22.6% | [5] 8.65% | [6] 20.9%

CC12C(=O)C(C)(C(c3ccccc3)=C1c1ccccc1)C1(C#N)NC21C#N (centres undefined)
inactive: [1] 14.9% | [2] 2.65% | [3] 22.8% | [4] 18.2% | [5] 13.8% | [6] 40%

COC[C@]12CN(C=O)[C@H]3C4[C@H](OC)[C@H]1C3([C@@H](OC)C[C@H]2O)[C@@H]1C[C@@]2(O)[C@H](OC(=O)c3ccccc3)[C@@H]1[C@]4(OC(C)=O)[C@@H](O)[C@@H]2OC
inactive: [1] 9.45% | [2] 14.4% | [3] -13.8% | [4] -2.2% | [5] 0.2% | [6] 25.6%

CCOP(=O)(OCC)C(C#N)OC(C)(C)C (centres undefined)
inactive: [1] 4.4% | [2] 20.4% | [3] 12.2% | [4] -0.25% | [5] 10.3% | [6] 2.35%

CCC1(c2ccccc2)C(=O)N(C)C(=O)N(CCCl)C1=O (centres undefined)
inactive: [1] 12.5% | [2] 8.15% | [3] -0.8% | [4] -34.5% | [5] 22.3% | [6] 3.85%

N=C(N)SCc1ccc(Cl)c(Cl)c1 (tested in a mixture with another compound)
inactive: [1] 13.6% | [2] 10.8% | [3] -3.55% | [4] -6.1% | [5] 3.5% | [6] 10.7%

[C-]#[O+].[C-]#[O+].[C-]#[O+].[Ni].c1ccc([PH+](CC[PH+](c2ccccc2)c2ccccc2)CC[PH+](c2ccccc2)c2ccccc2)cc1
inactive: [1] 43.9% | [2] 38.5% | [3] 46.7% | [4] 32.8% | [5] 42.6% | [6] 46.3%

O=NNc1ccc(Br)cn1
inactive: [1] -2.7% | [2] -6.25% | [3] 5.7% | [4] -0.85% | [5] -0.35% | [6] 4.2%

Cc1cc(Cl)ccc1OCCCC(=O)O
inactive: [1] 28.4% | [2] 16.2% | [3] 41.5% | [4] 21% | [5] 47.1% | [6] 15.4%

COC(C)CCOC(=O)Cc1ccccc1 (centres undefined)
inactive: [1] 16.1% | [2] -5.25% | [3] -0.15% | [4] -41% | [5] 13.4% | [6] 5.25%

CCCCCCNC(=O)CCl
inactive: [1] 6.5% | [2] -9.85% | [3] 15.3% | [4] -14.6% | [5] 7.45% | [6] -9.15%

O=C([O-])c1ccccc1Nc1ccccn1.O=C([O-])c1ccccc1Nc1ccccn1.[Ni+2]
inactive: [1] -15% | [2] -12.4% | [3] -15.6% | [4] 8.15% | [5] -16.8% | [6] -9.85%

CN1CCN(Cc2ccccc2)CC1CC#N (centres undefined)
inactive: [1] -17.3% | [2] -34.8% | [3] -24.1% | [4] -0.2% | [5] 2.65% | [6] -30.9%

OCC(O)C(O)C(O)C1C[O][Sb][O]1 (centres undefined)
inactive: [1] 0.85% | [2] 3.6% | [3] 7.85% | [4] -11.2% | [5] -2.85% | [6] 8.2%

O=C1C=CC=C[C@@H]2C(C3OCCO3)CC[C@H]12.[C-]#[O+].[C-]#[O+].[C-]#[O+].[Fe] (some centres undefined)
inactive: [1] 4.3% | [2] 14.8% | [3] -7.3% | [4] 23.1% | [5] 7.5% | [6] 4.75%

[Cl][Co][Cl].[NH-]CC[NH-].[NH-]CC[NH-]
inactive: [1] 19.2% and -9.85% | [2] 9.3% and 29.6% | [3] 25.2% and -4.55% | [4] -9.95% and 9.2% | [5] 36.7% and 2.4% | [6] 37% and -23.4%

COc1ccc(C=C2C(=O)NC(=O)NC2=O)cc1OC
inactive: [1] 10.7% | [2] -0.6% | [3] 22.2% | [4] 8.8% | [5] -11.8% | [6] 23.9%

CN1C2CCC1CC(=O)C2
inactive: [1] -14.6% | [2] -48.2% | [3] -32.6% | [4] -8.35% | [5] -29.9% | [6] -27.4%

Nc1[nH]c(=S)[nH]c(=O)c1Cn1ccnc1
inactive: [1] -20.4% | [2] 0.8% | [3] -23.4% | [4] -17.1% | [5] -11.2% | [6] -33.8%

C[C@@]1(CCCCCCCCCCc2ccccc2)C[C@@]2(C)OC(=O)C[C@H]2OO1
inactive: [1] -15.1% | [2] -6.05% | [3] -20.2% | [4] -39% | [5] -80.7% | [6] -25.6%

Cn1c(=S)[nH]n(CCOc2ccccc2)c1=S
inactive: [1] -7.15% | [2] -5.35% | [3] -5.85% | [4] -18.4% | [5] 3.45% | [6] -6.05%

O=[N+]([O-])c1ccc(/C=C/c2ccc(Cl)c(S(=O)(=O)F)c2)c(Cl)c1
inactive: [1] 15.6% | [2] -4.95% | [3] -1.7% | [4] 2.45% | [5] 13% | [6] -6.3%

c1c[nH]c(Cc2ncc(Cc3cnc[nH]3)[nH]2)n1
inactive: [1] 4.4% | [2] -20.6% | [3] -9.55% | [4] 21.8% | [5] -13% | [6] -9.6%

CN(C)c1ccc2c(c1)Cc1ccccc1-2
inactive: [1] 1% | [2] -8.65% | [3] 18.2% | [4] -24.1% | [5] 44% | [6] -25.8%

COC(=O)N/N=C(/CCN1CCCC1)CC(c1ccccc1)c1c(O)c2ccccc2oc1=O (centres undefined)
inactive: [1] 19.4% | [2] -4.45% | [3] 10% | [4] 9.2% | [5] 8.7% | [6] 14.9%

O=C(O)CN(CCN(CC(=O)O)CC(=O)O)CC(=O)O.[Co+2]
inactive: [1] 0.25% | [2] -3.85% | [3] 13.2% | [4] 19.1% | [5] 16.4% | [6] 7.45%

Cc1cc2n[se]nc2cc1C
inactive: [1] 18.3% | [2] -9.15% | [3] 20.6% | [4] 6.3% | [5] -6.65% | [6] 21.7%

Cc1cccc(N)c1
inactive: [1] 6.5% | [2] -6.75% | [3] 1.35% | [4] 5.65% | [5] 14.2% | [6] 10.4%

CCOC(=O)C(C(=O)OCC)P(=S)(S)c1ccccc1 (centres undefined)
inactive: [1] 6.2% | [2] -33.9% | [3] -11.2% | [4] 9.2% | [5] -9.6% | [6] -10.1%

CC[N+](CC)(CC)CC
inactive: [1] -16.7% and -6.2% | [2] 2.1% and -17.7% | [3] 6.6% and -1.6% | [4] -10.4% and 2.05% | [5] 0.8% and -1.3% | [6] -15.8% and -4.9%

Cc1cccc(N2C(=O)C3C(C2=O)C2(Cl)C(Cl)=C(Cl)C3(Cl)C2(Cl)Cl)c1C (centres undefined)
active: [1] 88.2%
inactive: [2] 48.6% | [3] 50.5% | [4] 57% | [5] 65.6% | [6] 56%

Cc1cc(NC2=NCCO2)c2c(c1C)CCCC2
inactive: [1] -10.1% | [2] -23.1% | [3] -6.9% | [4] 22.3% | [5] -7.85% | [6] -5.35%

COc1cc(C2CNCc3cc(OC)c(O)cc32)ccc1O (centres undefined)
inactive: [1] 0.05% | [2] -7.1% | [3] -11.1% | [4] -17.8% | [5] -9.85% | [6] 1.2%

COC1C(O)C(C)OC(O[C@@H]2C[C@H]3CC[C@@H]4[C@H](CC[C@]5(C)[C@@H](C6=CC(=O)OC6)CC[C@]45O)[C@@]3(C)[C@H](O)C2)C1O (some centres undefined)
inactive: [1] 1.4% | [2] -12.5% | [3] -3.55% | [4] -6.35% | [5] 1% | [6] 3.8%

O=C(c1ccccc1)C1C(C(=O)c2ccccc2)N1C1CCCCC1 (centres undefined)
active: [1] 81.8% | [5] 84.5% | [6] 80.8%
inactive: [2] 32% | [3] 14.8% | [4] 2.3%

COC(=O)C1C(c2ccc(-c3ccccc3)cc2)N1C1CCCCC1 (centres undefined)
inactive: [1] 7.7% | [2] 19.8% | [3] 2.9% | [4] -2.05% | [5] -4% | [6] 1.85%

CS(=O)(=O)OC1C2CC(C1OS(C)(=O)=O)C(c1ccccc1)C2C(=O)O (centres undefined)
inactive: [1] 25% | [2] 21% | [3] 31.4% | [4] 12.2% | [5] -1.85% | [6] 34.2%

COc1cc(C(=O)OC(C)CC2(c3ccccc3)C(=O)NC(=O)NC2=O)cc(OC)c1OC (centres undefined)
inactive: [1] 2.75% | [2] -3.4% | [3] 24.1% | [4] 1.75% | [5] 3.05% | [6] -6.8%

CC(=O)c1ccc(N2CCNCC2)cc1
inactive: [1] -27.6% | [2] -49.8% | [3] -3.95% | [4] 16.6% | [5] -14.2% | [6] -22.1%

From PubChem BioAssay (NCI)
